Reference: PubChem BioAssay AID588596 (NMMLSC, 2011)
Entries with a potency or affinity are not part of this list. Active and inactive are the calls of the source. No rule for the calls is given here.

Test: yeast V-ATPase proton pumping modulator potency, dose response, S. cerevisiae, pHLuorin, cherry pick 1 (AID 588596)
Settings: S. cerevisiae pHLuorin vacuolar pH fluorescence; series mostly up to 33.1 µM; response, % activation: at the top concentration

response, % activation, inactive:
O=C(CCSC1=NCCCN1)c1ccc(F)cc1 12.9%, O=C(N1CCCC1)C12CCC3CC(CC(C3)C1)C2 -5%, Cc1cccc(N=Cc2[nH]c3ccc(Br)c(Cl)c3c2O)c1 -0.84%, CCOC(=O)Cn1c(=O)c(-c2cc(Br)ccc2N)nc2ccccc21 14.8%
